Records with an inconclusive call do not appear. Activity calls are given as the source filed them. Unless noted, calls come from the whole dose curve; as a rule, active = well fitted curve in the direction sought with a large enough effect; inconclusive = small, poorly fitted or top-dose-only effect, or another doubt; inactive = no such curve, though single readings can be large; an effect the other way counts as inactive or inconclusive.
Experiments:
[1] = target: Voltage-gated inwardly rectifying potassium channel KCNH2 (Homo sapiens) (UniProt Q12809); experiment: qHTS Assay for Small Molecule Inhibitors of the Human hERG Channel Activity (AID 588834);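 note: lower thallium flux fluorescence means stronger hERG block; nearly all actives have a fitted effect of over 50% in size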; note: potency is the fitted concentration of half-maximal effect
Chain of Voltage-gated inwardly rectifying potassium channel KCNH2 (Homo sapiens) (Q12809 whole entry, looked up): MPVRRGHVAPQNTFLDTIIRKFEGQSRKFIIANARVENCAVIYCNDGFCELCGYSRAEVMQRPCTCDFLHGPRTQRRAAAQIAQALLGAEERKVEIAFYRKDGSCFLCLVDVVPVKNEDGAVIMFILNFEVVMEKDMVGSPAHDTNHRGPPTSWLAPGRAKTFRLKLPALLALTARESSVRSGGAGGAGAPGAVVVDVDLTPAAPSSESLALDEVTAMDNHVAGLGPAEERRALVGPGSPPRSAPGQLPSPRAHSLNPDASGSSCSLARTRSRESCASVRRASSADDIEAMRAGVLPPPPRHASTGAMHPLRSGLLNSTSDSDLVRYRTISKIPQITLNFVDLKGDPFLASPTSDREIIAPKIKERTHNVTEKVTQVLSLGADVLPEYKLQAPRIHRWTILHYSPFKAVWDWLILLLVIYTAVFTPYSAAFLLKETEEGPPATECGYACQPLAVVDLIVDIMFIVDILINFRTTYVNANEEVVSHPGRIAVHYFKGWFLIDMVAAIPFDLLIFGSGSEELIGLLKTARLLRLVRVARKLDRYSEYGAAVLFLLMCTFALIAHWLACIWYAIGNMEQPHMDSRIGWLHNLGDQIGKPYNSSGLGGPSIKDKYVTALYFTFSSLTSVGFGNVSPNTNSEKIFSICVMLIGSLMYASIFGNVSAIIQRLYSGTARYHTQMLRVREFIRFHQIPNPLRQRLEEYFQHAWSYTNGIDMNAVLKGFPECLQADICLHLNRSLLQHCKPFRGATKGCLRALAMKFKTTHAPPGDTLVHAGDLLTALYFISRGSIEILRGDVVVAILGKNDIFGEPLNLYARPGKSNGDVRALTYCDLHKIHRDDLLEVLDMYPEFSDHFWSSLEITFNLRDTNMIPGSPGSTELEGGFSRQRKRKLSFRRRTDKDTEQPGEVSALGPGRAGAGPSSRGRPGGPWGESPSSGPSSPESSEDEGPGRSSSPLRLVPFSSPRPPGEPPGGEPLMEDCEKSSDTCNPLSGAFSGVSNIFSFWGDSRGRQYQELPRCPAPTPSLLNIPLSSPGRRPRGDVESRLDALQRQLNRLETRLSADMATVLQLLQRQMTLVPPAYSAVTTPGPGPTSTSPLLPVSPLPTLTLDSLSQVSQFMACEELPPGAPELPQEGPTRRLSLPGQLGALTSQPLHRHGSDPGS
Outline: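 Cells were infected with hERG-BacMam virus for 4 hrs at room temperature, grown overnight, then seeded at 2000/well. After dye loading and roughly 10 min compound treatment, thallium influx was triggered and fluorescence recorded.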

[2] = target: Glutaminase kidney isoform, mitochondrial (Homo sapiens) (UniProt O94925); experiment: qHTS for Inhibitors of Glutaminase (GLS): LOPAC Validation (AID 624146); note: nearly all actives have a fitted effect of over 60% in size; note: potency is the fitted concentration of half-maximal effect
Chain of Glutaminase kidney isoform, mitochondrial (Homo sapiens) (O94925 whole entry, looked up, canonical isoform): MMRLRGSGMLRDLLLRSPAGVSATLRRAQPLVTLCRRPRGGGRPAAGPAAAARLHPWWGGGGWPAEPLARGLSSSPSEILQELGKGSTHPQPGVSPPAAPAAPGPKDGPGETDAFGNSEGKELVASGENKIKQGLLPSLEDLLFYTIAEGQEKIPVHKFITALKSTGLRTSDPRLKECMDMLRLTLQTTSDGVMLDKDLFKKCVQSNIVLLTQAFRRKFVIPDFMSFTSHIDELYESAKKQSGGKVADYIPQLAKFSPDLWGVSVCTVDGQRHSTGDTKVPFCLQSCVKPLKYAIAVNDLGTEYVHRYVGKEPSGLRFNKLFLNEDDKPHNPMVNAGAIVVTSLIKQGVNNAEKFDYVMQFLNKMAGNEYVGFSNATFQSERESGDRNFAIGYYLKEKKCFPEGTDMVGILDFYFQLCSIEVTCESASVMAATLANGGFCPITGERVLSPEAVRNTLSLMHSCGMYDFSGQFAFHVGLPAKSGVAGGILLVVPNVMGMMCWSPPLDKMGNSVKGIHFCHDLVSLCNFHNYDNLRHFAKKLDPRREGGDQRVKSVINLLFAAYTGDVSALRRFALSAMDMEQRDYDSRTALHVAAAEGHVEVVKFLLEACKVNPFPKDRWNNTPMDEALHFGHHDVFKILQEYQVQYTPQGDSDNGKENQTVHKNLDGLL
Outline: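 Compounds were pin-transferred onto hKGA, after which L-glutamine (1 mM solution) and a detection mix of glutamate oxidase, HRP and Amplex Red were added. Initial and 30 min RT fluorescence reads were collected.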

[3] = qHTS of Trypanosoma Brucei Inhibitors: LOPAC Validation (AID 624147); note: 0% is about no effect
Outline: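 Luminescence from Kinase-Glo Plus, added after a 45-minute room-temperature reaction, served as the end-point read-out. The enzyme and substrate were preincubated with compound before ADP (130 uM final) initiated turnover. Concentration-effect curves came from normalized qHTS data.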

[4] = target: Glucagon-like peptide 1 receptor (Homo sapiens) (UniProt P43220); experiment: qHTS of GLP-1 Receptor Agonists: LOPAC Validation (AID 624148);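 note: luminescence from a luciferase reporter switched on by cAMP; 0% is about no effect; higher luminescence signal means agonism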
Chain of Glucagon-like peptide 1 receptor (Homo sapiens) (P43220 whole entry, looked up): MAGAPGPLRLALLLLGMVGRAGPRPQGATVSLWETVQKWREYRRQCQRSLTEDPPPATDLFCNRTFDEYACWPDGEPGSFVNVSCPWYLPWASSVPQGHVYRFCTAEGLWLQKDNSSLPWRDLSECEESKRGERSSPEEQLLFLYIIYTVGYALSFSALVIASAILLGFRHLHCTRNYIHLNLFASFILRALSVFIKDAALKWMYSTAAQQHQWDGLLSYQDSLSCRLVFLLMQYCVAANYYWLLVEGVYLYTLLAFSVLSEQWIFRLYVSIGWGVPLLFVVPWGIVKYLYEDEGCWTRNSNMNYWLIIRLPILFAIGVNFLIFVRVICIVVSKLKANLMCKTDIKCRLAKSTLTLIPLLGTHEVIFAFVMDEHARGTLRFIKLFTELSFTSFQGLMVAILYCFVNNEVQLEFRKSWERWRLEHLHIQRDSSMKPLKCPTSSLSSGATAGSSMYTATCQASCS
Outline: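 Agonism scored as increased luciferase luminescence driven by cAMP in HEK293 clones carrying GLP-1R. Cells settled 12 hours, received compound for 4-6 hr at 37 deg C, 5% CO2, and were read after 12 min detection reagent at RT.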

[5] = qHTS of Nrf2 Activators: LOPAC Validation (AID 624149); note: 0% is about no effect
Outline: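 Luciferase signal from ARE activation, read with Steady-Glo after 30 min at room temperature. Compounds were pin-transferred onto AREc32_Fluc cells (1000/well, OPTI-MEM/5% FBS, seeded overnight) and left 24 hr at 37 deg C.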

[6] = HTS Assay for Allosteric Antagonists of the Human D2 Dopamine Receptor: Hit Validation in HTRF (AID 624455); note: potency is the fitted concentration of half-maximal effect;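 note: stable D1 dopamine receptor cell line scored for blocking the D1 response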
Outline: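 Inhibition of the D1-mediated response was measured by HTRF. Cells used were a line stably expressing the D1 dopamine receptor.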

[7] = target: Luciferin 4-monooxygenase (Photinus pyralis) (UniProt P08659); experiment: Biochemical firefly luciferase enzyme assay for NPC (AID 624030)
Outline: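 Direct inhibition of firefly luciferase enzyme (10 nM final, 50 mM Tris Acetate) assessed by luminescence within 5 minutes. Percent activity scaled between DMSO and PTC124 positive control, with concentration-effect curves classified by fit quality and response.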

[8] = S16 Schwann cell PMP22 intronic element firefly luciferase assay (AID 624032)
Outline: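 Luciferase reporter of PMP22 intronic-element expression in stably transfected S16 rat Schwann cells, read by ONE-Glo luminescence after 24 h compound exposure at 37 C. Activity scaled between DMSO (0%) and positive-control PTC124; concentration-effect curves quality-classified.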

[9] = S16 Schwann cell PMP22 intronic element beta-lactamase assay (AID 624044; calls by dose curve)
Outline: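 Beta-lactamase reporter under a PMP22 intronic regulatory element in stable S16 rat Schwann cells; 24 h compound exposure. 460 nm blue signal normalized between DMSO (0%) and potassium clavulanate, with 535 nm FRET tracking viability; curves classed by r2 and response.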

[10] = target: Vitamin D3 receptor (Homo sapiens) (UniProt P11473); experiment: qHTS assay for small molecule agonists of vitamin D receptor signaling (AID 588543; calls by dose curve;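 note: 0% = DMSO basal and 100% = reference agonist control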)
Chain of Vitamin D3 receptor (Homo sapiens) (P11473 whole entry, looked up): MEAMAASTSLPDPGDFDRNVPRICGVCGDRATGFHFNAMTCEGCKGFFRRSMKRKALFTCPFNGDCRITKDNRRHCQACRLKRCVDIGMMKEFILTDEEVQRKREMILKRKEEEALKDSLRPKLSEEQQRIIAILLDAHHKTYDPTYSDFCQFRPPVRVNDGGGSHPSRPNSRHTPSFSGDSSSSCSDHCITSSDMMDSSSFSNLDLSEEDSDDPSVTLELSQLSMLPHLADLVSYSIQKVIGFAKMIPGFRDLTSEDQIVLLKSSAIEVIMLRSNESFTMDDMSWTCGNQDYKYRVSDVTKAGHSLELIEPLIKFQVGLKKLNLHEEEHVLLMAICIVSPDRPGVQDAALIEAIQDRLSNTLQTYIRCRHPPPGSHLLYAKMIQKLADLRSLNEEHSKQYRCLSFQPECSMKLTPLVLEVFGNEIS
Outline: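 qHTS in agonist mode: compound titrations stimulate a VDR-driven β-lactamase reporter in HEK293T cells over 16 h at 37 °C. Response normalized to 50 nM 1α,25-dihydroxyvitamin D3 = 100%, DMSO = 0%; Hill fitting gives EC50 and maximal response.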

[11] = target: Peroxisome proliferator-activated receptor gamma (Homo sapiens) (UniProt P37231); experiment: qHTS assay for small molecule antagonists of peroxisome proliferator-activated receptor gamma signaling (AID 588537; active = well fitted inhibition curve with a large enough effect in the signal ratio, with a control signal flat, not every such curve was filed as active; the % refers to the signal ratio;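 note: reporter cells co-stimulated with 50 nM rosiglitazone agonist during compound treatment; % of control where 0% means no effect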)
Chain of Peroxisome proliferator-activated receptor gamma (Homo sapiens) (P37231 whole entry, looked up): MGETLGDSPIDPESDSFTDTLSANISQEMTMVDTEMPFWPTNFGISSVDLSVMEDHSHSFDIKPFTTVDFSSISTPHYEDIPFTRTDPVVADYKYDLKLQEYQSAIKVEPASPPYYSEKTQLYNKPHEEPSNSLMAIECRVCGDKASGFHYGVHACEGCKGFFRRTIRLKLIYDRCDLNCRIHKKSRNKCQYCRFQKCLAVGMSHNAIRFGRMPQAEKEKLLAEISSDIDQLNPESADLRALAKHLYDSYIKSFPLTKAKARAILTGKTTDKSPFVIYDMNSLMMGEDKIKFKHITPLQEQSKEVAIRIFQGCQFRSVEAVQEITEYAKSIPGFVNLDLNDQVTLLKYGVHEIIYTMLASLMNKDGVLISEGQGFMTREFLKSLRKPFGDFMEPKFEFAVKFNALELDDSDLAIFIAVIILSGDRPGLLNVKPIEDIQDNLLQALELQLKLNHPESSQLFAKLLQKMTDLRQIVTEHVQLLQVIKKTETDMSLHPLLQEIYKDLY
Outline: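 Antagonist-mode β-lactamase reporter screen run as a titration series. HEK293 PPARγ-UAS-bla cells are stimulated with rosiglitazone (50 nM final) for 16 h, then CCF4 is read at 460/530 nm. Data are scaled between DMSO and rosiglitazone and fitted to the Hill equation.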

[12] = target: Thyroid hormone receptor beta (Homo sapiens) (UniProt P10828); experiment: qHTS assay for small molecule agonists of thyroid hormone receptor beta signaling (AID 588545; calls by dose curve)
Chain of Thyroid hormone receptor beta (Homo sapiens) (P10828 whole entry, looked up): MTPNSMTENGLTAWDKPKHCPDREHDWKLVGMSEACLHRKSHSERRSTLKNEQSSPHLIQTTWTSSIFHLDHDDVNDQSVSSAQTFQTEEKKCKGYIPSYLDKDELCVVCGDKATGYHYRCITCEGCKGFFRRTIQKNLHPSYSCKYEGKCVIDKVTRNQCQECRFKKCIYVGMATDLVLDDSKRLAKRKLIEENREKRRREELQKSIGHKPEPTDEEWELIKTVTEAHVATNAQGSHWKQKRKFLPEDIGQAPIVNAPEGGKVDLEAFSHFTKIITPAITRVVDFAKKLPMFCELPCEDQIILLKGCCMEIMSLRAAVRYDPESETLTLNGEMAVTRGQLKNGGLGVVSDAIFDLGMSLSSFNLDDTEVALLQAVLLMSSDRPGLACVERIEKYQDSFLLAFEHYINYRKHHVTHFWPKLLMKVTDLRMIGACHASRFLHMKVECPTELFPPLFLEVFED
Outline: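 In this cell-based screen, titrated compounds act on HEK 293 cells held in medium with 2% charcoal/dextran FBS, NEAA and pyruvate for 18 hrs at 37 C. Responses are expressed relative to T3 (10 nM) as 100% and basal DMSO as 0%.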

[13] = qHTS assay for small molecule antagonists of retinoid X receptor alpha signaling (AID 588546; active = well fitted inhibition curve with a large enough effect in the signal ratio, with a control signal flat, not every such curve was filed as active; the % refers to the signal ratio;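 note: cells stimulated with 9-cis-retinoic acid as agonist; % is set by controls: 0 for no effect and ±100 for the full control effect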); conditions: HEK293T RXRa-UAS-bla, beta-lactamase ratio, antagonist mode; measured here: W530 green channel, cytotoxicity proxy
Outline: (§1)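 Beta-lactamase reporter inhibition, read as CCF4 fluorescence ratio (ex 405, em 460/530 nm) after 2 h at RT. HEK293T UAS-bla cells, 2500/well, were stimulated with 9-cis-RA at 500 or 100 nM final alongside test compound for 18 h at 37 C.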

[14] = target: Retinoic acid receptor RXR-alpha (Homo sapiens) (UniProt P19793); experiment: as above; conditions: HEK293T RXRa-UAS-bla, beta-lactamase ratio, antagonist mode
Chain of Retinoic acid receptor RXR-alpha (Homo sapiens) (P19793 whole entry, looked up): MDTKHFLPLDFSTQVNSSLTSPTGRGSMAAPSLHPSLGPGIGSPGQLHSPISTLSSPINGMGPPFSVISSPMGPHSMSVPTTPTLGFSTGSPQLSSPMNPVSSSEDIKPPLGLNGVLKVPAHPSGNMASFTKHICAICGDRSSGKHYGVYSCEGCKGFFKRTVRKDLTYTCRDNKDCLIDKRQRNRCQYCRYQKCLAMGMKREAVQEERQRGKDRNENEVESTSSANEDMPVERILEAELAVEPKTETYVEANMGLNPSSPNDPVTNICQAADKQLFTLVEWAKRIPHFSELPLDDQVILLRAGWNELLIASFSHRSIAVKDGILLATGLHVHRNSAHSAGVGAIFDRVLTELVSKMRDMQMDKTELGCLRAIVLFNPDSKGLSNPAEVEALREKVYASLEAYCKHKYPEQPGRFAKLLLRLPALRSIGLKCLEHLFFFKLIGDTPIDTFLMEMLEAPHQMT
Outline: as §1

[15] = target: Vitamin D3 receptor (Homo sapiens) (UniProt P11473); experiment: qHTS assay for small molecule antagonists of vitamin D receptor signaling (AID 588541; calls by dose curve;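 note: receptor activated by calcitriol during compound treatment; series mostly up to about 77 µM; % is set by controls: 0 for no effect and ±100 for the full control effect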)
Outline: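 Antagonist-mode beta-lactamase reporter assay: HEK293T VDR-UAS-bla cells were exposed to titrated compound alongside 1-alpha,25-dihydroxyvitamin D3 at 3 nM final for 16 h. Values were normalized to the 50 nM agonist control and DMSO basal, with IC50 and efficacy from Hill equation fits.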

[16] = target: Thyroid hormone receptor beta (Homo sapiens) (UniProt P10828); experiment: qHTS assay for small molecule antagonists of thyroid hormone receptor beta signaling (AID 588547; active = well fitted inhibition curve with a large enough effect in the signal ratio, with a control signal flat, not every such curve was filed as active; the % refers to the signal ratio;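 note: cells stimulated with 0.4 nM T3 agonist during compound exposure; series mostly up to about 77 µM; % is set by controls: 0 for no effect and ±100 for the full control effect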); conditions: TR-UAS-bla HEK293, beta-lactamase ratio, antagonist mode, 18 h
Outline: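 Inhibition of T3-driven (0.4nM final) beta-lactamase reporter activity was measured over 0.59 nM to 92 uM compound after 18 h at 37 C. The cells were GripTite HEK293 TR-UAS-bla in charcoal/dextran-stripped serum, with CCF4 ratio read-out and IC50 from Hill fits.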

O=C(O)C1CCCNC1 (stereo unspecified)
inactive: Potency [1] | Potency [2] | Potency [3] | Potency [4] | Potency [5] | Potency [6]

CCCC(=O)NCCc1c2n(c3ccc(OC)cc13)CCCc1ccccc1-2
inactive: Potency [1] | Potency [2] | Potency [3] | Potency [4] | Potency [5] | Potency [6]

CC[C@@H]1Cc2cc(O)ccc2C2=C1c1ccc(O)cc1C[C@H]2CC
active: Potency [2] 0.794 µM
inactive: outcome [10] | Potency [3] | Potency [4] | Potency [5]

CC(=O)NNC(=O)N1Cc2ccccc2Oc2ccc(Cl)cc21
inactive: Potency [1] | Potency [2] | Potency [3] | Potency [4] | Potency [5]

NC(N)=[N+]1CCc2ccccc2C1
inactive: Potency [1] | Potency [2] | Potency [3] | Potency [4] | Potency [5] | Potency [6]

CCCc1c(OCCCOc2ccc(OCC(=O)O)cc2)ccc(C(C)=O)c1O
32.8%: max response [13]
inactive: Potency [11] | outcome [12] | max response [14] -30.3% | Potency [1] | Potency [2] | Potency [3] | Potency [4] | Potency [5] | Potency [6]

N=C(N)SCCN
inactive: Potency [1] | Potency [2] | Potency [3] | Potency [4] | Potency [5] | Potency [6]

CC1=C(/C=C/C(C)=C/C=C/C(C)=C\C(=O)O)C(C)(C)CCC1
inactive: Potency [11] | outcome [15] | outcome [12] | activity change % (negative = inhibition) [16] 9.82% | Potency [2] | Potency [3] | Potency [4] | Potency [5] | Potency [6]

[N-]=[N+]=Nc1ccc(C(=O)CSC[C@H](NC(=O)CC[C@H](N)C(=O)O)C(=O)NCC(=O)O)cc1
inactive: Potency [1] | Potency [2] | Potency [3] | Potency [4] | Potency [5] | Potency [6]

COc1ccc(-c2ccc(N)[n+](CCCC(=O)O)n2)cc1
inactive: Potency [1] | Potency [2] | Potency [3] | Potency [4] | Potency [5]

O=C(O)c1ccccc1Nc1ccccc1
inactive: Potency [1] | Potency [2] | Potency [3] | Potency [4] | Potency [5] | Potency [6]

Nc1ncnc2c1ncn2C1CCCC1
inactive: Potency [1] | Potency [2] | Potency [3] | Potency [4] | Potency [5] | Potency [6]

O=C(c1ccc2c(c1)OCCO2)N1CCCCC1
inactive: Potency [1] | Potency [2] | Potency [3] | Potency [4] | Potency [5] | Potency [6]

OC[C@H]1O[C@@H](n2cnc3cncnc32)[C@H](O)[C@@H]1O
inactive: Potency [1] | Potency [2] | Potency [3] | Potency [4] | Potency [5] | Potency [6]

Cn1c(=O)[nH]c2ncn(C)c2c1=O
inactive: Potency [1] | Potency [2] | Potency [3] | Potency [4] | Potency [5] | Potency [6]

CCCC[C@@]1(C2CCCC2)Cc2cc(OCC(=O)O)c(Cl)c(Cl)c2C1=O
inactive: Potency [1] | Potency [2] | Potency [3] | Potency [4] | Potency [5] | Potency [6]

Nc1ccc2c3c(cccc13)C(=O)NC2=O
inactive: Potency [2] | Potency [3] | Potency [4] | Potency [5] | Potency [6]
active: Potency [1] 5.01 µM

COC(=O)C(C)(N)Cc1ccc(O)cc1 (stereo unspecified)
inactive: Potency [1] | Potency [2] | Potency [3] | Potency [4] | Potency [5] | Potency [6]

Cc1nc(N=Nc2ccc(C(=O)O)cc2)c(COP(=O)(O)O)c(C=O)c1O
inactive: Potency [1] | Potency [2] | Potency [3] | Potency [4] | Potency [5] | Potency [6]

COc1cc(C(O)CO)ccc1O (stereo unspecified)
inactive: Potency [1] | Potency [3] | Potency [4] | Potency [5] | Potency [6]
active: Potency [2] 4.47 µM

NC(=O)c1cc[n+](CC2=C(C(=O)O)N3C(=O)[C@@H](NC(=O)[C@@H](c4ccccc4)S(=O)(=O)[O-])[C@H]3SC2)cc1
inactive: Potency [1] | Potency [2] | Potency [3] | Potency [4] | Potency [5] | Potency [6]

O=C(O)C1=CCCNC1
inactive: Potency [1] | Potency [2] | Potency [3] | Potency [4] | Potency [5] | Potency [6]

NCCCNCCCCNCCCN
active: Potency [6] 4.61 µM
inactive: Potency [1] | Potency [2] | Potency [3] | Potency [4] | Potency [5]

CC(C)C[C@H](NC(=O)[C@H](O)[C@H](N)Cc1ccccc1)C(=O)O
inactive: Potency [1] | Potency [2] | Potency [3] | Potency [4] | Potency [5] | Potency [6]

N[C@H](C(=O)O)[C@H]1C[C@@H]1C(=O)O
inactive: Potency [1] | Potency [2] | Potency [3] | Potency [4] | Potency [5] | Potency [6]

CC(N)(Cc1ccc(O)c(O)c1)C(=O)O (stereo unspecified)
inactive: Potency [1] | Potency [2] | Potency [3] | Potency [4] | Potency [5] | Potency [6]

COc1cc(CC(=O)O)ccc1O
active: Potency [2] 2.82 µM
inactive: Potency [1] | Potency [3] | Potency [4] | Potency [5] | Potency [6]

C#CCn1c(=O)c2c(ncn2C)n(C)c1=O
inactive: Potency [1] | Potency [2] | Potency [3] | Potency [4] | Potency [5] | Potency [6]

COc1ccc2c(c1)CCC1C2CC[C@@]2(C)C1CC[C@@H]2NCCCCCCN1C(=O)C=CC1=O (stereo partly specified)
inactive: Potency [1] | Potency [2] | Potency [3] | Potency [4] | Potency [5] | Potency [6]

— PubChem BioAssay (NCATS)
